{"source": "PubChem BioAssay AID778", "about": "(Sanford-Burnham Center for Chemical Genomics, 2007)", "note": "In all, about 96,000 compounds went through this assay and about 20,000 (21%) were called active. Only a sample is shown. A number with no mark means an inactive call.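 The calls were made as follows: active = CYP2C19 inhibition above a set limit at 5 µM in the primary screen (cut at about 50% in these data); inactive = the rest.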"}
{"biological_target": "Cytochrome P450 2C19 (Homo sapiens) (UniProt P33261)", "sequence (P33261 whole entry, looked up)": "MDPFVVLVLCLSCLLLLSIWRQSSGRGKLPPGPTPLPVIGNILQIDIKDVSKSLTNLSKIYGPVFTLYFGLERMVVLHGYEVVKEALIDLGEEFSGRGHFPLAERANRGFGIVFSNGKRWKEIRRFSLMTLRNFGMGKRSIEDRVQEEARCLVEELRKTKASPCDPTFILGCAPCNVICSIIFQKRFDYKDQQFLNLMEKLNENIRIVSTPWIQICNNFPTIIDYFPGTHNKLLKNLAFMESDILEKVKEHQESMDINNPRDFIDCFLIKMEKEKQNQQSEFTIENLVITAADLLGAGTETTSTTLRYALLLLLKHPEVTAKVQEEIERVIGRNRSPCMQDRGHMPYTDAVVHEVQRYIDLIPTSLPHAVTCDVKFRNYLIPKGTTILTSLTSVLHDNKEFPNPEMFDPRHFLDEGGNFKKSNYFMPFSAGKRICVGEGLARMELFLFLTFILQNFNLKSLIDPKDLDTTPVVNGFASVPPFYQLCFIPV", "test": "blockers of cytochrome P450 2C19 activity – biochemical, luminescence, ADME assay, primary screen (AID 778);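 also: plate controls were negative control wells for no effect and 2.5 mM tranylcypromine positive control for full effect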", "conditions": "CYP2C19 Supersomes, luciferin-H EGE luminescence, 30 min; at 5 µM; hits give high values"}
{"compound": "COC(=O)c1ccc(NC(=O)CSc2nnc(Cc3cccn3C)n2-c2ccc(F)cc2)cc1", "inhibition": "22.5%"}
{"compound": "COc1ccc(CN2CC(C(=O)NCCN3CCN(c4ccccc4F)CC3)CC2=O)cc1", "note": "(configuration not stated)", "inhibition": "-6.5%"}
{"compound": "COc1cccc(N2C(=O)C3CCCN3C2c2ccc(F)cc2)c1", "note": "(configuration not stated)", "inhibition": "-0.1%"}
{"compound": "Cc1nc2ccccc2cc1O", "inhibition": "0.7%"}
{"compound": "Cc1ccc2[nH]c(=O)c(CN(CCCN(C)C)C(=O)Nc3cccc(Cl)c3)cc2c1", "inhibition": "-4.4%"}
{"compound": "CC1CCN(C(NC(=O)c2ccco2)C(=O)c2ccccc2)CC1", "note": "(configuration not stated)", "inhibition": "35.9%"}
{"compound": "O=C(O)c1cccnc1NC1CCCC1", "inhibition": "6.9%"}
{"compound": "CS(=O)(=O)c1ccc2nc(NC(=O)C3CCCCC3)sc2c1", "inhibition": "-0.8%"}
{"compound": "COc1ccc(OCC(=O)NCCc2ccc(S(N)(=O)=O)cc2)cc1", "inhibition": "19.4%"}
{"compound": "CCOc1ccccc1NC(=O)C12CC3CC(C1)CC(c1ccc(C)cc1)(C3)C2", "inhibition": "51.9% (active)"}
{"compound": "Cc1ccc(-n2c(SCC(=O)Nc3ccc4c(c3)OCO4)nnc2-c2ccoc2C)cc1", "inhibition": "-13%"}
{"compound": "O=C(c1ccco1)N1CCN(C(=O)c2ccc(COc3ccc(F)cc3)o2)CC1", "inhibition": "25.1%"}
{"compound": "CC(=O)c1cc(-c2ccccc2)[nH]c1N1CCCC1", "inhibition": "10.4%"}
{"compound": "CCC(=O)Nc1ccc(C(=O)Nc2cccc(OC)c2)cc1", "inhibition": "-0.7%"}
{"compound": "Cc1nc2c(-c3ccc(F)cc3)c(C)nn2c(C)c1CCC(=O)N1CCN(c2ccccn2)CC1", "inhibition": "54.1% (active)"}
{"compound": "Cc1c(Br)cc(C(=O)N2CCCCCC2)c(C)c1C", "inhibition": "96% (active)"}
{"compound": "O=C(Cn1c(=S)nc2ccccn21)N1CCc2ccccc2C1", "inhibition": "23.6%"}
{"compound": "CCOC(=O)Cc1csc(NC(=O)CSc2nc(C)cc(=O)[nH]2)n1", "inhibition": "12.8%"}
{"compound": "CCC1=C/C(=C\\c2ccc3c(c2)OCO3)C(=O)S1", "inhibition": "43.8%"}
{"compound": "COc1ccc(S(=O)(=O)N2CCCC2)c(C)c1C", "inhibition": "72.2% (active)"}
{"compound": "N#Cc1c(N)nc2c3c(sc(=N)c2c1N)NC(=O)CC3c1ccccc1Cl", "note": "(configuration not stated)", "inhibition": "-0.8%"}
{"compound": "c1ccc(-c2cc(-c3nnc4sc(-c5ccccn5)nn34)[nH]n2)cc1", "inhibition": "10.4%"}
{"compound": "Fc1ccc(Cn2nnnc2C(c2cccs2)N2CCCCCC2)cc1", "note": "(configuration not stated)", "inhibition": "96% (active)"}
{"compound": "O=C1c2oc3ccccc3c(=O)c2C(c2cccc(O)c2)N1c1ccccn1", "note": "(configuration not stated)", "inhibition": "38.4%"}
{"compound": "NC(=NC(=O)c1ccccc1)C1=C(O)CCC1=O", "inhibition": "-8%"}
{"compound": "Cc1[nH]n(-c2ccc([N+](=O)[O-])cc2)c(=O)c1C=NCCN1CCN(C(=O)c2ccccc2F)CC1", "inhibition": "9.2%"}
{"compound": "COC(=O)c1ccc2c(=O)n(CC3CCCO3)c(=S)[nH]c2c1", "note": "(configuration not stated)", "inhibition": "-6.3%"}
{"compound": "O=C(O)C1CC=CCC1C(=O)NCCc1ccccc1", "note": "(configuration not stated)", "inhibition": "-8.8%"}
{"compound": "CCN(CC)S(=O)(=O)c1ccc2[nH]cc(C(=O)NCCc3ccccc3)c(=O)c2c1", "inhibition": "4.6%"}
{"compound": "COC(=O)c1c(-c2ccc(C)cc2)csc1N", "inhibition": "24.4%"}
{"compound": "CCOC(=O)C1(S(=O)(=O)c2ccccc2)CCN(Cc2ccccc2)CC1", "inhibition": "51.8% (active)"}
{"compound": "C1=C(N2CCOCC2)/C(=C/c2nc3ccccc3[nH]2)CC1", "inhibition": "20.6%"}
{"compound": "CCCOC(=O)c1[nH]c2c(c1C)C(=O)CC(c1cc(OC)c(OC)c(OC)c1)C2", "note": "(configuration not stated)", "inhibition": "38.4%"}
{"compound": "CCOC(=O)c1c(NC(=O)CSc2nnc(Cc3csc(N)n3)n2C)sc(C)c1C", "inhibition": "16.5%"}
{"compound": "O=C(NC1CCCCC1)C1c2ccccc2C(=O)N1Cc1ccco1", "note": "(configuration not stated)", "inhibition": "12.4%"}
{"compound": "Cc1cccc(NC(=S)Nc2ccc(Br)cc2)c1", "inhibition": "66.8% (active)"}
{"compound": "O=C(Nc1ccc(Br)cc1)c1cccc(NC(=O)C2C3CC4OC(=O)C2C4C3)c1", "note": "(configuration not stated)", "inhibition": "24.6%"}
{"compound": "Cc1cc(N=CC2=C(O)CCCC2=O)no1", "inhibition": "2.1%"}
{"compound": "CC(C)n1c(SCC(=O)Nc2ccccc2N2CCCCC2)nc2c1c(=O)n(C)c(=O)n2C", "inhibition": "40.4%"}
{"compound": "Cc1ccccc1C(=O)Nc1cccc(-c2nnc(SCC(=O)O)n2C)c1", "inhibition": "-18.4%"}
{"compound": "COCCN(CC(=O)Nc1ccccc1C)S(=O)(=O)c1ccc(S(=O)(=O)N2CCCC2)cc1", "inhibition": "5.4%"}
{"compound": "CC(=O)Nc1ccc(S(=O)(=O)Nc2nc3n(n2)C(c2ccccc2)CC(=O)N3)cc1", "note": "(configuration not stated)", "inhibition": "-6%"}
{"compound": "O=S1(=O)CCN(Cc2ccccc2Cl)CC1", "inhibition": "35.5%"}
{"compound": "CC1COC2C(O1)N(S(C)(=O)=O)CCN2S(C)(=O)=O", "note": "(configuration not stated)", "inhibition": "-4.9%"}
{"compound": "CCCSC(=S)NC1CCS(=O)(=O)C1", "note": "(configuration not stated)", "inhibition": "13.9%"}
{"compound": "CC(=O)N1CCCc2cc(S(=O)(=O)CCC(=O)N3CCN(c4ccccc4)CC3)ccc21", "inhibition": "29.1%"}
{"compound": "COc1ccc(-c2nnc(SC(=O)N3c4ccccc4Sc4ccccc43)o2)cc1", "inhibition": "11.9%"}
{"compound": "CCOC(=O)C1CCN(C(=O)COc2cc(C)c(Br)c(C)c2)CC1", "inhibition": "86.3% (active)"}
{"compound": "CCOC(=O)c1ccc(NC(=O)Cn2nnc(-c3ccc(C)cc3)n2)cc1", "inhibition": "8.5%"}
{"compound": "Cc1ccccc1NC(=S)Nc1cccc([N+](=O)[O-])c1", "inhibition": "46.2%"}
{"compound": "Cc1nn(C(C)CC(=O)O)c(C)c1C", "note": "(configuration not stated)", "inhibition": "6.7%"}
{"compound": "CCN(CC)Cc1cc(C(C)=O)ccc1O", "inhibition": "-2.4%"}
{"compound": "OC(CN1C2=NCCCN2c2ccccc21)c1ccc(Br)cc1", "note": "(configuration not stated)", "inhibition": "11.9%"}
{"compound": "COc1ccc(-c2nc(CS(=O)CC(=O)N3CCc4ccccc4C3)c(C)o2)cc1", "note": "(configuration not stated)", "inhibition": "17.7%"}
{"compound": "Cc1ccnc(N2C(=O)c3ccccc3C2Nc2ccc3c(c2)OCCO3)c1", "note": "(configuration not stated)", "inhibition": "93.2% (active)"}
{"compound": "O=Cc1c(N2CCN(c3cccc(Cl)c3)CC2)nc2ccccn2c1=O", "inhibition": "99.4% (active)"}
{"compound": "O=C(CN1CCOCC1)Nc1c2c(nc3c1CCC3)CCC2", "inhibition": "-3%"}
{"compound": "COc1ccc(CCNC(=O)CSc2nnc(CNC(=O)c3cccs3)o2)cc1OC", "inhibition": "2.4%"}
{"compound": "COc1ccc(-c2nnc(SCC(=O)c3cccs3)o2)c(OC)c1", "inhibition": "14.1%"}
{"compound": "Cc1ccc(C)c(NC(=O)C2CC(=O)N(C(C)C)C2)c1", "note": "(configuration not stated)", "inhibition": "-10.6%"}
{"compound": "O=C(OC1CCCCC1=O)c1cccc(S(=O)(=O)NCc2ccccc2)c1", "note": "(configuration not stated)", "inhibition": "41.1%"}
{"compound": "CCCCCCNCCn1cnc2c(N)ncnc21", "inhibition": "-9.3%"}
{"compound": "COc1ccc(-c2csc3nc(-c4ccccc4F)oc(=O)c23)cc1OC", "inhibition": "25.3%"}
{"compound": "CCOc1ccccc1N(CC(=O)NC1CCCCC1)C(=O)CCCC(=O)Nc1ccccn1", "inhibition": "68.9% (active)"}
{"compound": "Cc1cc(O)ccc1-c1cnc2ccccc2n1", "inhibition": "60.7% (active)"}
{"compound": "CCOC(=O)c1cc(C)sc1NC(=O)C1CCC1", "inhibition": "54.6% (active)"}
{"compound": "O=c1cc(Cn2nnc(-c3ccc(Cl)cc3)n2)nc2sccn12", "inhibition": "65.5% (active)"}
{"compound": "COc1ccc(CC(=O)n2nc(-c3cccnc3)nc2N)cc1", "inhibition": "22.6%"}
{"compound": "COc1ccccc1NS(=O)(=O)N(C)C", "inhibition": "4.9%"}
{"compound": "O=C(O)C1CCN(C(=O)OCc2ccccc2)CC1", "inhibition": "31.9%"}
{"compound": "O=C1CSC(c2cccc(F)c2)N1c1ccc(O)cc1", "note": "(configuration not stated)", "inhibition": "26.3%"}
{"compound": "COc1cc(/C=C2\\SC(=S)N(Nc3ncc(C(F)(F)F)cc3Cl)C2=O)cc(OC)c1OC", "inhibition": "31.7%"}
{"compound": "O=S(=O)(c1ccc2ccccc2c1)N1CCN(S(=O)(=O)N2CCOCC2)CC1", "inhibition": "20.2%"}
{"compound": "CCOC(=O)c1sc(NC(=O)C(CC)Sc2nccn2C)nc1C", "note": "(configuration not stated)", "inhibition": "28%"}
{"compound": "Cn1c(=O)[nH]c(=O)c2c1nc(Br)n2CCCCSc1nc2ccccc2o1", "inhibition": "38.5%"}
{"compound": "CSc1ccccc1C(=O)Nc1cccc(C(C)=O)c1", "inhibition": "3.3%"}
{"compound": "COc1cc2ccccc2cc1C(=O)Nc1ccc(S(=O)(=O)Nc2cc(C)on2)cc1", "inhibition": "-10.1%"}
{"compound": "CCc1ccc(NC(=O)CSc2nnc(-c3cnccn3)n2Cc2ccco2)cc1", "inhibition": "21.4%"}
{"compound": "c1ccc(CCc2nc(-c3ccncc3)no2)cc1", "inhibition": "97.5% (active)"}
{"compound": "CCOc1ccc(NC(=O)CCC(=O)n2nc(C)cc2C)cc1", "inhibition": "-8.5%"}
{"compound": "Nc1nonc1-c1noc(-c2ccc(Br)o2)n1", "inhibition": "47.6%"}
{"compound": "CCOC(=O)Cn1c(-c2cccnc2Cl)nc2ccccc21", "inhibition": "-2%"}
{"compound": "CCSc1nc(-c2ccc(OC)cc2)cc(-c2ccc(OC)cc2)c1C#N", "inhibition": "32.3%"}
{"compound": "C=CCOc1ccc(C2/C(=C(\\O)c3c(C)[nH]c(C(=O)OC)c3C)C(=O)C(=O)N2CCN(C)C)cc1", "note": "(configuration not stated)", "inhibition": "2.1%"}
{"compound": "COc1cccc(NC(=O)C2c3cc(OC)c(OC)cc3C(=O)N(C)C2c2cccnc2)c1", "note": "(configuration not stated)", "inhibition": "50.1% (active)"}
{"compound": "C=CCn1c(COc2cccc3cccnc23)nnc1SCC(=O)OC", "inhibition": "26.2%"}
{"compound": "O=S1(=O)CC(NCc2ccccc2)C(Nc2ccc(Cl)cc2)C1", "note": "(configuration not stated)", "inhibition": "46.7%"}
{"compound": "Cc1cc(C)c(C#N)c(SCc2[nH]nc3c2C(c2ccccc2)C(C#N)=C(N)O3)n1", "note": "(configuration not stated)", "inhibition": "-13.6%"}
{"compound": "O=C1CN(C(=O)COC(=O)C2CC(=O)N(Cc3ccco3)C2)c2ccccc2N1", "note": "(configuration not stated)", "inhibition": "-8.7%"}
{"compound": "CCCCn1c(SCc2ncc(-c3ccccc3)o2)nc2cc(S(N)(=O)=O)ccc21", "inhibition": "25%"}
{"compound": "NC(=O)C1(N2CCCCC2)CCN(C(=S)Nc2ccc(Cl)cc2)CC1", "inhibition": "70.7% (active)"}
{"compound": "Cc1ccc(SCC(=O)NC(=O)NCc2ccco2)c(C)c1", "inhibition": "27%"}
{"compound": "CS(=O)(=O)N(CC(=O)N1CCN(Cc2ccccc2)CC1)c1ccc2c(c1)OCCO2", "inhibition": "17.4%"}
{"compound": "CC(C)(C)C(=O)Nc1ccc(C(=O)N/N=C/c2ccccc2OC(=O)c2ccc(Cl)cc2Cl)cc1", "inhibition": "42.1%"}
{"compound": "COCn1c(COc2ccccc2)nc2ccccc21", "inhibition": "51.4% (active)"}
{"compound": "N#C/C(=C1\\CCCN1)c1nc(-c2ccccc2)cs1", "inhibition": "54.2% (active)"}
{"compound": "CCOC(=O)/C(=C\\c1ccc([N+](=O)[O-])cc1)C(=O)c1cc(C(C)=O)c(Nc2ccccc2)s1", "inhibition": "62.8% (active)"}
{"compound": "C=CCNC(=S)NNc1ncnc2sc3c(c12)CC(C)(C)OC3", "inhibition": "17.9%"}
{"compound": "Cc1ccc(Cn2c(NC(=O)c3ccco3)nc3ccccc32)cc1", "inhibition": "-9.7%"}
{"compound": "COCc1nc2ccccc2n1Cc1ccccc1Br", "inhibition": "55.6% (active)"}
{"compound": "CCCSc1nc(NCc2ccco2)c2c3c(sc2n1)COC(C)(CC)C3", "note": "(configuration not stated)", "inhibition": "13.8%"}
{"compound": "CC(C)NS(=O)(=O)c1ccc(CCC(=O)N2CCOCC2)cc1", "inhibition": "14.2%"}
